Measured values published in PubChem BioAssay.
For some of these results: Results with a measured potency or affinity are listed apart. Active and inactive are the calls of the source. Unless noted, how the calls were made is not given here.

Legend:
[1] = antimalarial activity against Dd2 strain (AID 2302;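 active means growth inhibition above 50% at the single 2 µM test dose, taken to imply half-maximal potency below 2 µM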;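 further: 0% = DMSO untreated growth and 100% = chloroquine plus artemisinin killed control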); conditions: P. falciparum Dd2 in RBCs, LDH growth readout, 72 h; at 2 µM; stronger effect = higher value
[2] = human hepatoma cell viability loss – ATP luminescence, cytotoxicity control for P. falciparum antimalarial project, primary screen (AID 2303;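 active means inhibition above 50%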;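 further: 0% = DMSO wells and 100% = digitonin-killed cells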); conditions: HepG2 viability, 24-48 h, at 10 µM, stronger effect = higher value
[3] = biological target: L-lactate dehydrogenase (Plasmodium falciparum (isolate CDC / Honduras)) (UniProt Q27743); assay: PfLDH activity inhibition – cell lysate, 3D7 strain, counter-screen for P. falciparum growth inhibition project (AID 2304);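 further: 0% = vehicle and 100% = reference inhibitor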; conditions: P. falciparum 3D7 crude extract, LDH APAD/NBT absorbance; at 2 µM; stronger effect = higher value
[4] = inhibition of 3D7 malaria parasite growth – strain 3D7 (AID 2306);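 further: 0% = DMSO wells and 100% = chloroquine plus artemisinin control wells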; conditions: P. falciparum 3D7 erythrocytic growth, LDH absorbance, 72 h; at 2 µM; stronger effect = higher value
[5] = biological target: Calcium-dependent protein kinase 1 (Plasmodium falciparum (isolate 3D7)) (UniProt P62344); assay: PfCDPK1 kinase inhibitors, biochemical, TCAMS library (AID 1159585; cut-off not given, nearly all actives have IC50 up to about 0.98 µM;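 further: inhibitors leave more ATP so luminescence rises with inhibition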); conditions: recombinant PfCDPK1, Kinase-Glo ATP depletion luminescence
[6] = biological target: Plasmodium falciparum protein kinase 6 (PK6, PF3D7_1337100) (UniProt Q8IDW1); assay: PfPK6 kinase inhibitors, biochemical, TCAMS library (AID 1159586); conditions: recombinant PfPK6, Kinase-Glo ATP depletion luminescence
[7] = biological target: Protein kinase 7 (PK7), Plasmodium falciparum 3D7 (PF3D7_0213400) (UniProt Q7YTF7); assay: inhibition of Plasmodium PK7 catalytic activity – biochemical, TCAMS antimalarial set, Kinase-Glo luminescence (AID 1159587); conditions: recombinant PfPK7, Kinase-Glo ATP depletion luminescence
[8] = biological target: Calcium-dependent protein kinase 4 (Plasmodium falciparum (isolate 3D7)) (UniProt Q8IBS5); assay: PfCDPK4 kinase inhibitors, biochemical, TCAMS library (AID 1159588; cut-off not given, nearly all actives have IC50 up to about 0.91 µM); conditions: recombinant PfCDPK4, Kinase-Glo ATP depletion luminescence
Calcium-dependent protein kinase 4 (Plasmodium falciparum (isolate 3D7)), sequence (Q8IBS5 whole entry, looked up): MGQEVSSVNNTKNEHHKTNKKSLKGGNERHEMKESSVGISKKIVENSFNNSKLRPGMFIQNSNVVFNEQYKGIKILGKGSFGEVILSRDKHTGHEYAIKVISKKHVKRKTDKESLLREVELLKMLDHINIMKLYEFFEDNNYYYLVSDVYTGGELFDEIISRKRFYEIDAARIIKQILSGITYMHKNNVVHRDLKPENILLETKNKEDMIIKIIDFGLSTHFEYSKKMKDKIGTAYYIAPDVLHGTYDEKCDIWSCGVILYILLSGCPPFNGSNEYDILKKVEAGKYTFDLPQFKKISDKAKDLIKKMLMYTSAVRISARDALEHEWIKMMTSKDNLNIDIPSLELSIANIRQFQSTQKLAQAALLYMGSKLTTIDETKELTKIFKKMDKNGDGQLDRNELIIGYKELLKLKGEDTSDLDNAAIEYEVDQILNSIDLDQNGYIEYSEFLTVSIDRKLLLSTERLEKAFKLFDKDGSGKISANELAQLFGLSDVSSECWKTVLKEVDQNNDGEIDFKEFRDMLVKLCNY

Calcium-dependent protein kinase 1 (Plasmodium falciparum (isolate 3D7)), sequence (P62344 whole entry, looked up): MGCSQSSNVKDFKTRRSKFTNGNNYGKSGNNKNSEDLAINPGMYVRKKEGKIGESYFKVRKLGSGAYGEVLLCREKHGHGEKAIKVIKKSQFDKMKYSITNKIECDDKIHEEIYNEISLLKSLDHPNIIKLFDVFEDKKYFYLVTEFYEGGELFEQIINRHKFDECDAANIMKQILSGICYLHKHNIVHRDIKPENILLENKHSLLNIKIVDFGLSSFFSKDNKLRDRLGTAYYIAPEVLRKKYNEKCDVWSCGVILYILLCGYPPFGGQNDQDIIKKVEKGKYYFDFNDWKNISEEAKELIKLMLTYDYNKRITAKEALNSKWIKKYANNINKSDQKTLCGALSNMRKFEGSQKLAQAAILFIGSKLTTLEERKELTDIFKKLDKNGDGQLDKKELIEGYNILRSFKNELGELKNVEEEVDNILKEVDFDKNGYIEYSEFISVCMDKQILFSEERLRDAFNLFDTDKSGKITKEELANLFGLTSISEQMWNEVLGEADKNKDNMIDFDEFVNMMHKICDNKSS
L-lactate dehydrogenase (Plasmodium falciparum (isolate CDC / Honduras)), sequence (Q27743 whole entry, looked up): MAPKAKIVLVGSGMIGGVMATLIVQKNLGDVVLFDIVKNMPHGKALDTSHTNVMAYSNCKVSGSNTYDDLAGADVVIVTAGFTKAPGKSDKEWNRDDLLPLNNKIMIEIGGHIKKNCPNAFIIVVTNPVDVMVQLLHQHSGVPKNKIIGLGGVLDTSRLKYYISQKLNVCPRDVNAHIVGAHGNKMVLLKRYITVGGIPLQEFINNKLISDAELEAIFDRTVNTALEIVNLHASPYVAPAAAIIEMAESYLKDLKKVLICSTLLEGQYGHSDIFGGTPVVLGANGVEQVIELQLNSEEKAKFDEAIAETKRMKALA
Protein kinase 7 (PK7), Plasmodium falciparum 3D7 (PF3D7_0213400), sequence (Q7YTF7 1-343): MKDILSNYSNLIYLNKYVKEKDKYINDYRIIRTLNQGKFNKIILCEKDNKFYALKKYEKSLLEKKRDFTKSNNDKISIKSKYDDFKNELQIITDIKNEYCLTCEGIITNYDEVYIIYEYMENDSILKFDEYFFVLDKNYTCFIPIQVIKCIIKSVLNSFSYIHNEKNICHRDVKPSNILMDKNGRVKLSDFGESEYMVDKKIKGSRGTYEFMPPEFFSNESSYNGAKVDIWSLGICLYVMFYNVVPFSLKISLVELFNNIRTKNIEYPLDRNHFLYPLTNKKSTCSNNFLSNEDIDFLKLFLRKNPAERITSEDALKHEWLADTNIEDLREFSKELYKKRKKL
Plasmodium falciparum protein kinase 6 (PK6, PF3D7_1337100), sequence (Q8IDW1 1-305): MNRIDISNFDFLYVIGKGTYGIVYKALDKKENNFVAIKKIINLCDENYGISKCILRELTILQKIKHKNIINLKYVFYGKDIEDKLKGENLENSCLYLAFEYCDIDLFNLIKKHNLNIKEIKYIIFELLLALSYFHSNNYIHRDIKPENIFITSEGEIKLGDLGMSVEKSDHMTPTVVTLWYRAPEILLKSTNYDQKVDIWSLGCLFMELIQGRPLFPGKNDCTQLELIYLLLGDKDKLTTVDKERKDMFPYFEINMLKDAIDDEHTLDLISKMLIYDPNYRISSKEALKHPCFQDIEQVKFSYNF

COc1ccc2ncc(F)c([C@@H](O)CN3CCC(NCc4ccc5c(c4)NCCS5)CC3)c2n1
active: growth inhibition [1] 69% | inhibition [2] 77% | growth inhibition [4] 99%
inactive: inhibition [3] -3% | outcome [5] | outcome [6] | outcome [7] | outcome [8]

CN1CCN(c2nsc3ccc(-c4ccc(OCCN5CCCC5)cc4)cc23)CC1
active: growth inhibition [1] 99% | inhibition [2] 57% | growth inhibition [4] 102%
inactive: inhibition [3] 6% | outcome [5] | outcome [6] | outcome [7] | outcome [8]

COc1ccc(Nc2nccc(-c3ccc4ccnc(NCCCCN)c4c3)n2)cc1
inactive: growth inhibition [1] 47% | inhibition [2] 15% | inhibition [3] 6% | outcome [5] | outcome [6] | outcome [7] | outcome [8]
active: growth inhibition [4] 95%

O=C(Nc1ccccc1)NC1CCN(CCC2(c3ccc(Cl)c(Cl)c3)COCN(C(=O)c3ccccc3)C2)C1 (stereo not drawn)
active: growth inhibition [1] 81% | growth inhibition [4] 92%
inactive: inhibition [2] 23% | inhibition [3] 3% | outcome [5] | outcome [6] | outcome [7] | outcome [8]

CCCCCCCN(CCCCCCC)CCNc1cc(C)nc2ccccc12
inactive: growth inhibition [1] 31% | inhibition [2] 39% | inhibition [3] -2% | outcome [5] | outcome [6] | outcome [7] | outcome [8]
active: growth inhibition [4] 89%

c1cncc(CN2CCN(Cc3ccc(-c4ccc(-c5nc6ccccc6[nH]5)s4)cc3)CC2)c1
active: growth inhibition [4] 97%
inactive: growth inhibition [1] 34% | inhibition [2] 32% | inhibition [3] 6% | outcome [5] | outcome [6] | outcome [7] | outcome [8]

CN1CCN(c2cc3c(cc2Cl)CCN3C(=O)Cc2ccc(NC(=O)Nc3cccc4ccccc34)cc2)CC1
inactive: growth inhibition [1] 18% | inhibition [2] 12% | inhibition [3] -11% | outcome [5] | outcome [6] | outcome [7] | outcome [8]
active: growth inhibition [4] 92%

COc1cc(C(=O)NCCCN2CCN(c3cccc(Cl)c3)CC2)ccc1-c1nc2cc(Cl)c(F)cc2[nH]1
inactive: inhibition [2] 15% | inhibition [3] 0% | outcome [5] | outcome [6] | outcome [7] | outcome [8]
active: growth inhibition [1] 81% | growth inhibition [4] 100%

O=C(Nc1cccc(Cl)c1Cl)N[C@H]1CCN(CCCCCNC(=O)[C@@H]2C[C@H]2c2ccc(Cl)c(Cl)c2)C1
inactive: growth inhibition [1] -7% | inhibition [2] 40% | inhibition [3] -2% | outcome [5] | outcome [6] | outcome [7] | outcome [8]
active: growth inhibition [4] 87%

CCNc1cc(C)nc(Nc2ccc(NC(=O)c3c(F)cccc3Cl)cc2)n1
active: growth inhibition [1] 89% | growth inhibition [4] 102%
inactive: inhibition [2] 49% | inhibition [3] -4% | outcome [5] | outcome [6] | outcome [7] | outcome [8]

NCCNc1ccc([N+](=O)[O-])cc1C(=O)Nc1cccc(C(F)(F)F)c1
active: growth inhibition [4] 94%
inactive: growth inhibition [1] 33% | inhibition [2] 1% | inhibition [3] 0% | outcome [5] | outcome [6] | outcome [7] | outcome [8]

O=c1[nH]ccc2nc(N[C@@H]3CCNC3)nc(Nc3cccc(S(=O)(=O)N4CCOCC4)c3)c12
active: growth inhibition [1] 98% | growth inhibition [4] 90%
inactive: inhibition [2] 0% | inhibition [3] 4% | outcome [5] | outcome [6] | outcome [7] | outcome [8]

O=C(/C=C/c1ccc(Cl)c(Cl)c1)N1CCC(CN2CCC(Cc3cc4ccccc4[nH]3)CC2)CC1
active: growth inhibition [1] 56% | growth inhibition [4] 96%
inactive: inhibition [2] 49% | inhibition [3] -3% | outcome [5] | outcome [6] | outcome [7] | outcome [8]

COc1ccc(C2CCN(C#N)C2)cc1OC1CCCC1 (stereo not drawn)
inactive: inhibition [2] 9% | inhibition [3] 2% | outcome [5] | outcome [6] | outcome [7] | outcome [8]
active: growth inhibition [1] 97% | growth inhibition [4] 102%

CN(C)C(CNC(=O)c1cc(-c2ccncc2)c(-c2ccc(Cl)c(O)c2)o1)c1ccccc1 (stereo not drawn)
inactive: growth inhibition [1] 28% | inhibition [2] 28% | inhibition [3] 0% | outcome [5] | outcome [6] | outcome [7] | outcome [8]
active: growth inhibition [4] 91%

Cc1[nH]c(C)c(-c2ccc(-c3cccc(Cl)c3)nc2)c(=O)c1Cl
inactive: inhibition [2] 15% | inhibition [3] 0% | outcome [5] | outcome [6] | outcome [7] | outcome [8]
active: growth inhibition [1] 97% | growth inhibition [4] 97%

O=c1cc(NCCCNCc2cccc(Oc3ccccc3)c2)[nH]c2ccccc12
active: growth inhibition [1] 67% | growth inhibition [4] 93%
inactive: inhibition [2] -4% | inhibition [3] -1% | outcome [5] | outcome [6] | outcome [7] | outcome [8]

O=C1COc2ccc3ccccc3c21
inactive: growth inhibition [1] 3% | inhibition [2] -3% | inhibition [3] 6% | outcome [5] | outcome [6] | outcome [7] | outcome [8]
active: growth inhibition [4] 99%

Cc1cc(N(C)C)nc(Nc2ccc(NC(=O)c3ccc(Br)o3)cc2)n1
inactive: inhibition [2] 1% | inhibition [3] -2% | outcome [5] | outcome [6] | outcome [7] | outcome [8]
active: growth inhibition [1] 57% | growth inhibition [4] 101%

Cc1cc(C)cc(OCC(O)CN(Cc2cc(Cl)cc(Cl)c2)C(=O)Nc2ccc(Cl)cc2)c1 (stereo not drawn)
active: growth inhibition [4] 97%
inactive: growth inhibition [1] 43% | inhibition [2] -9% | inhibition [3] -2% | outcome [5] | outcome [6] | outcome [7] | outcome [8]

COCCOc1cccc(CN2CCC(c3cc4nc(C)cc(C(F)(F)F)n4n3)C2)c1 (stereo not drawn)
active: growth inhibition [1] 74% | growth inhibition [4] 85%
inactive: inhibition [2] 25% | inhibition [3] 2% | outcome [5] | outcome [6] | outcome [7] | outcome [8]

COc1cc(Cc2cnc(N)nc2N)c2c(c1OC)OC(C)(C)C=C2
active: growth inhibition [4] 93%
inactive: growth inhibition [1] 2% | inhibition [2] 7% | inhibition [3] -3% | outcome [5] | outcome [6] | outcome [7] | outcome [8]

FC(F)(F)c1ccc2nc(-c3ccc(-c4cccc(CNCC5CCCO5)c4)s3)[nH]c2c1 (stereo not drawn)
active: growth inhibition [1] 99% | growth inhibition [4] 99%
inactive: inhibition [2] 37% | inhibition [3] -7% | outcome [5] | outcome [6] | outcome [7] | outcome [8]

Oc1ccc(CCNc2nc(NCc3ccccc3-c3cccc(Cl)c3)nc(N3CCNCC3)n2)cc1
active: growth inhibition [4] 84%
inactive: growth inhibition [1] 11% | inhibition [2] 15% | inhibition [3] -3% | outcome [5] | outcome [6] | outcome [7] | outcome [8]

NCC1CCCN1Cc1cccc(-c2ccc(-c3nc4ccccc4[nH]3)s2)c1 (stereo not drawn)
inactive: inhibition [2] 16% | inhibition [3] 3% | outcome [5] | outcome [6] | outcome [7] | outcome [8]
active: growth inhibition [1] 66% | growth inhibition [4] 99%

COc1ccccc1NC(=O)Nc1cccc(-c2cccc(-c3nc4ccc(C(F)(F)F)cc4[nH]3)c2)c1
inactive: inhibition [2] 21% | inhibition [3] 5% | outcome [5] | outcome [6] | outcome [7] | outcome [8]
active: growth inhibition [1] 97% | growth inhibition [4] 101%

NC1=NCN(OCc2ccc(Cl)c(Cl)c2)C(N)=N1
inactive: growth inhibition [1] 4% | inhibition [2] 14% | inhibition [3] -3% | outcome [5] | outcome [6] | outcome [7] | outcome [8]
active: growth inhibition [4] 95%

Cn1nc(-c2ccccc2F)c2cc(C(=O)NC3CCN(Cc4ccccc4)CC3)sc21
active: growth inhibition [4] 97%
inactive: growth inhibition [1] 34% | inhibition [2] 5% | inhibition [3] 3% | outcome [5] | outcome [6] | outcome [7] | outcome [8]

COc1cc2nc(NCC3CCCCC3)nc(NCc3ccccc3)c2cc1OC
inactive: inhibition [2] 18% | inhibition [3] 7% | outcome [5] | outcome [6] | outcome [7] | outcome [8]
active: growth inhibition [1] 101% | growth inhibition [4] 101%

CC[C@H](C)CNC(=O)c1cncc(-c2ccc(CNC3CCCC3)cc2)c1
active: growth inhibition [4] 97%
inactive: growth inhibition [1] 5% | inhibition [2] -25% | inhibition [3] 0% | outcome [5] | outcome [6] | outcome [7] | outcome [8]

COc1ccc(CC(=O)Nc2ccc(-c3cccc(-c4nc5c(C)cccc5[nH]4)c3)cc2)cc1O
active: growth inhibition [4] 96%
inactive: growth inhibition [1] 30% | inhibition [2] 6% | inhibition [3] 4% | outcome [5] | outcome [6] | outcome [7] | outcome [8]

O=C(/C=C/c1ccsc1)N1CCC(CCN2CCC(c3c[nH]c4ccccc34)CC2)CC1
inactive: growth inhibition [1] 24% | inhibition [2] 37% | inhibition [3] 4% | outcome [5] | outcome [6] | outcome [7] | outcome [8]
active: growth inhibition [4] 88%

COc1cccc(C2=CC(C)(C)Oc3cc(OCCN(C)C)ccc32)c1
inactive: inhibition [3] -4% | outcome [5] | outcome [6] | outcome [7] | outcome [8]
active: growth inhibition [1] 96% | inhibition [2] 57% | growth inhibition [4] 97%

COc1cc(Cl)c(C)cc1-n1cc(C(=O)c2cc(Br)ccc2O)cc(C#N)c1=O
active: growth inhibition [4] 95%
inactive: growth inhibition [1] 35% | inhibition [2] 3% | inhibition [3] -3% | outcome [5] | outcome [6] | outcome [7] | outcome [8]

Cc1cc(-c2nc3ccc(N4CCN(C)CC4)cc3[nH]2)nn1Cc1cc(Cl)ccc1OCC(C)C
active: growth inhibition [1] 67% | growth inhibition [4] 99%
inactive: inhibition [2] 41% | inhibition [3] 1% | outcome [5] | outcome [6] | outcome [7] | outcome [8]

O=S(=O)(c1ccc2ccccc2c1)N1CCCN(Cc2ccc(OCCCN3CCCCC3)cc2)CC1
inactive: growth inhibition [1] 11% | inhibition [2] 43% | inhibition [3] -3% | outcome [5] | outcome [6] | outcome [7] | outcome [8]
active: growth inhibition [4] 98%

COc1cc2nc(N3CCN(C(=O)c4ccc(N(C(=O)OC(C)(C)C)C(=O)OC(C)(C)C)cc4)CC3)nc(N)c2cc1OC
active: growth inhibition [4] 96%
inactive: growth inhibition [1] 19% | inhibition [2] 12% | inhibition [3] 1% | outcome [5] | outcome [6] | outcome [7] | outcome [8]

COc1ccc2nccc(N3CCC(SCCNCc4ccc5c(n4)NC(=O)CS5)C3)c2n1 (stereo not drawn)
inactive: inhibition [2] 34% | inhibition [3] 2% | outcome [5] | outcome [6] | outcome [7] | outcome [8]
active: growth inhibition [1] 100% | growth inhibition [4] 95%

c1ccc2[nH]c(-c3ccc(-c4ccc(CN5CCCCC5)cc4)cc3)nc2c1
active: growth inhibition [1] 100% | growth inhibition [4] 99%
inactive: inhibition [2] 27% | inhibition [3] 2% | outcome [5] | outcome [6] | outcome [7] | outcome [8]

Cc1ccc2c(NN=Cc3ccc(Cl)cc3)cc(C)nc2c1
active: growth inhibition [4] 100%
inactive: growth inhibition [1] 34% | inhibition [2] -1% | inhibition [3] -2% | outcome [5] | outcome [6] | outcome [7] | outcome [8]

O=C(NCCN1CCCc2ccccc21)C1CCN(c2nc(-c3ccc(Cl)cc3)no2)CC1
inactive: inhibition [2] 11% | inhibition [3] -1% | outcome [5] | outcome [6] | outcome [7] | outcome [8]
active: growth inhibition [1] 62% | growth inhibition [4] 86%
